# Sampled rows, rich in hits. Any-hit rate of the full collection: about 4.9%.
# NALP1 inh: inhibitors of NALP1 inflammasome in yeast; S. cerevisiae NALP1/ASC/caspase-1 growth, X-gal OD620, 72 h; inhibition, % at 10 µM; 0.61% of 280,000 active; in the data active means inhibition mostly above about 24%, no sharp cut-off; inactive means mostly below about 32%
# tim23-1 inh: tim23-1 yeast growth inhibition; inhibition, % at 20 µM; S. cerevisiae tim23-1 growth, BacTiter-Glo luminescence, 24 h; 1.3% of 330,000 active;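 active means growth inhibition of the mutant yeast at or above 50%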;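 further: temperature-sensitive mutant grown at 25 °C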
# NLRP3 yeast inh: NALP3 inhibition in yeast; Yeast reconstituted NLRP3/ASC/caspase-1, beta-gal luminescence, 24 h; inhibition, % at 10 µM; 0.39% of 330,000 active;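 active means inhibition of 50% or more; inactive means inhibition below 50%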
# TIM10 inh: TIM10 yeast growth inhibition; S. cerevisiae TIM10 strain growth, BacTiter-Glo luminescence, 24 h; inhibition, % at 10 µM; 1.4% of 330,000 active;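 active means inhibition of 40% or more at the single tested concentration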;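 further: wild-type TIM10 isogenic control strain grown at permissive 25 °C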
# SKKanGAS inh: inhibitors of SKKanGAS S. pyogenes growth in kanamycin (SK-promoter or general growth effect) | BacTiter-Glo, 6 h | inhibition, % at 7.5 µM | 1.3% of 300,000 active;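 active means mean replicate score, as percent of positive control median, at least 50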;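 further: strain carries kanamycin resistance gene driven by streptokinase promoter and grows in 40 µg/ml kanamycin; loss of luminescence reflects streptokinase promoter inhibition or plain growth inhibition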
# tim10-1 inh: inhibits growth of tim10-1 mutant yeast; S. cerevisiae tim10-1 ts strain growth, BacTiter-Glo, 24 h; inhibition, % at 20 µM; 2.2% of 330,000 active; AID 463190;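 active means inhibition of at least 40%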;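 further: mutant grown at 25 °C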
# Numbers stand for hits; – = inactive; · = no result shown.
SMILES,NALP1 inh,tim23-1 inh,NLRP3 yeast inh,TIM10 inh,SKKanGAS inh,tim10-1 inh
COc1ccc(OC)c(/C=N/n2c(-c3n[nH]c4c3CCC4)n[nH]c2=S)c1,–,–,–,–,50,–
Cc1occc1C(=O)Nc1cccc(Cl)c1Cl,–,–,–,–,–,–
O=[N+]([O-])c1cccc(/C=N/Nc2nc(N3CCCCC3)nc(N3CCCCC3)n2)c1,–,–,–,–,52,–
O=S(=O)(Cc1ccc(Cl)cc1)N1CCN(Cc2ccc3c(c2)OCO3)CC1,–,–,–,–,–,–
CC(C)C(=O)Nc1ccc(C(=O)N/N=C/c2cc(Br)cc(Br)c2O)cc1,–,–,–,–,67.9,–
Cc1cccc2cc(C(c3nnnn3C(C)(C)C)N(Cc3ccco3)CC3CCCO3)c(=O)[nH]c12 (stereo unspecified),–,–,–,–,–,–
Cc1nn(-c2ccccc2)c(C)c1/C=N/NC(=O)c1cc(-c2ccc(Cl)s2)[nH]n1,–,–,–,–,59,–
CCOc1ccc(S(=O)(=O)Nc2cccc(N(C)S(C)(=O)=O)c2)cc1,41.7,–,–,–,–,–
COc1ccccc1C(=O)NC(CCSC)C(=O)NCCCSc1ccccc1 (stereo unspecified),·,–,–,–,–,–
CC(C)(C)c1ccc(C(=O)NNC(=S)NC(=O)c2cccnc2)cc1,–,–,–,–,100.0,–
N#Cc1c(NC(=O)/C=C/C(=O)O)sc2c1CCN(Cc1ccccc1)C2,–,–,–,–,–,–
O=C1C2=C(NC(=S)NC2c2ccc(Cl)cc2)NC(c2ccc(Cl)cc2)N1c1ccc(Cl)cc1 (stereo unspecified),–,–,–,–,105.1,–
CC(C)=C1C2CCC1C1C(=O)N(NC(=O)COc3ccc(Cl)c(C)c3)C(=O)C21 (stereo unspecified),41.0,–,–,–,–,–
CC(C)(C)c1cc(Cl)c(O)c(NC(=S)NC(=O)c2cccnc2)c1,–,–,–,–,81.6,–
O=C(Nc1ccc(Br)c2ccccc12)c1ccc2ccccc2c1O,–,·,·,·,99.6,·
CC(=O)NC(=S)Nc1sc2c(c1C#N)CCCCC2,–,·,·,·,–,·
CC(Oc1ccc(Cl)cc1Cl)C(=O)NC(=S)N1CCc2ccccc21 (stereo unspecified),–,–,–,–,104.4,–
O=C(CN(C(=O)c1csnn1)c1ccc(F)c(Cl)c1)NC1CCCC1,–,–,–,–,–,–
Cc1ccc(-c2nnn(CC(=O)N(c3cccc(F)c3)C(C(=O)NC3CCCC3)c3ccncc3)n2)o1 (stereo unspecified),35,–,–,–,–,–
c1ccc(-c2nc(NCc3ccco3)c3ccccc3n2)nc1,–,–,–,–,95.5,–
O=[N+]([O-])c1cccnc1N1CCCCC1,–,–,–,–,–,–
COCCN=C1Sc2nc3ccc(C)cc3cc2CN1Cc1ccco1,48,–,–,–,–,–
NC(=O)C1CCN(CC(=O)Nc2ccc3c(c2)OCCO3)CC1,·,–,–,–,·,–
O=C1c2ccccc2-c2nnc(-c3ccc(F)cc3)cc21,–,–,–,–,–,–
N#C/C(=C/c1ccc(OCc2ccccc2)cc1)C(=O)NC1CCCCC1,–,–,–,–,–,–
SMILES,NALP1 inh,tim23-1 inh,NLRP3 yeast inh,TIM10 inh,SKKanGAS inh,tim10-1 inh
COc1ccc(S(=O)(=O)Nc2cc3c4c(c2)CCN4C(=O)CC3)cc1,·,–,–,–,–,–
COc1ccccc1C(=O)Nc1nnc(S(=O)(=O)N2CCN(c3ccc(F)cc3)CC2)s1,–,–,–,–,54.1,–
O=C(N/N=C/c1cc([N+](=O)[O-])ccc1O)c1ccc2c(c1)OCCO2,–,–,–,–,69.8,–
CN(C)S(=O)(=O)c1cccc(C(=O)Nc2ccccc2)c1,–,–,–,–,–,–
O=C(N/N=C/c1cccc(Oc2ccccc2)c1)c1ccccc1Br,32,–,–,–,–,–
C/C=C/c1ccc(OCC(O)CN(C)Cc2ccc(SC)cc2)c(OC)c1 (stereo unspecified),–,–,–,–,–,–
CC(C)(C)c1nnc(N/N=C/c2cc(Br)ccc2O)n(N)c1=O,–,·,·,·,78,·
Oc1ccc(/C=N/Nc2nc(N3CCCCCC3)nc(N3CCCCCC3)n2)c(O)c1,–,–,–,–,112,–
COC(=O)c1cc(-c2cccc(OC)c2)c2c(=O)[nH]c(=O)n(C)c2n1,–,–,–,–,62,–
Cc1ccc(NC(=S)NCC2CCCO2)cc1 (stereo unspecified),32.9,–,–,–,–,–
Cc1nn(-c2ccccc2Cl)c(Cl)c1/C=N/Nc1nc2ccccc2s1,–,–,–,–,–,–
CCCCCC(/C=N/Nc1ccc(S(=O)(=O)N2CCOCC2)cc1[N+](=O)[O-])=C\c1ccccc1,–,–,–,–,–,–
C(=C\c1ccccc1)/CSc1nnc(-c2ccncc2)n1Cc1ccco1,–,–,–,–,–,–
Cc1cc(OCCCCCn2ccnc2)cc(C)c1Cl,26.0,–,–,–,–,–
O=C1C=C(c2ccccc2)OC(c2ccccc2)O1 (stereo unspecified),41,–,–,–,–,–
CN(C)S(=O)(=O)c1ccc(C(=O)NNC(=O)C23CC4CC(CC(C4)C2)C3)cc1,·,–,–,–,·,–
CCCCc1nc2cc(C(=O)N3CCC(OCCOC)CC3)ccc2o1,–,–,–,–,63,–
CC1=CC(C)(C)N(C(=O)CCl)c2ccccc21,28,–,–,–,–,–
CC(=O)Nc1ccc(/C=N/Nc2nncc3ccccc23)cc1,–,·,·,·,–,·
C=CCC[C@H](Cc1ccc(F)cc1)C(=O)OC[C@@H](NC(=O)[C@H](CC=C)CC(=O)NCCO)C(C)(C)C,·,–,–,–,·,–
Cc1ccc(-n2c(N)c(-c3nc4ccccc4n3C)sc2=S)cc1,–,–,–,–,50.3,–
Cc1ccc(CC(=O)Nc2ncc([N+](=O)[O-])s2)cc1,–,–,–,–,–,–
CCOC(=O)C1=C(O)c2ccccc2C(=O)/C1=C\c1ccc(CC)cc1,–,·,·,·,81.3,·
CCOC(=O)C1CCN(C2=NC(=O)/C(=C/c3ccc(OC)c(OC)c3)S2)CC1,–,–,–,–,–,–
O=C(N/N=C/c1cc(O)ccc1Br)c1cccnc1,–,–,–,–,110.8,–
COc1ccc(-n2cc(CNCCc3cnc[nH]3)c(-c3cccc(F)c3)n2)cc1,27,–,–,–,–,–
CCOc1ccc(/C=C2/Sc3ccc(C(=O)N4CCN(C(=O)c5ccco5)CC4)cc3N(C)C2=O)cc1OC,–,–,–,–,66.6,–
Cc1ccc(COc2ccccc2-c2cc(C(=O)N/N=C/c3cccnc3)[nH]n2)cc1,–,–,–,–,63.2,–
